In PubChem BioAssay (EPA / NIEHS):
“And” between values parts separate entries of the source, which are not always exact repeats. Equal entries are not always repeated. Records with an inconclusive call do not appear. Some compounds were tested as several samples or in several runs, with calls that do not always agree. The source made the active and inactive calls. Rule for the calls, unless noted: active = hit-call score of the fitted dose curve at least 0.9, where 1 is the maximum; inactive = score below 0.9.

Assays:
[1] = BSK_BT_PBMCCytotoxicity: PBMC Cytotoxicity Assessment in the BioMAP Diversity Plus: BT Assay (AID 2284225); conditions: primary human B cells with PBMC;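 note: PBMC viability measured by Alamar Blue dye reduction fluorescence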
How it was run: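 Primary human co-culture of B cells and PBMC, pre-dosed 1 h then activated with SEB and TSST-1. Cytotoxicity is taken from Alamar Blue dye reduction, added for 6 h at the end of a 90 h incubation.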

[2] = read-out: Secreted IgG (sIgG), gene 3500; assay: BSK_BT_sIgG: BioMAP Diversity Plus: BT Assay for Secreted IgG (sIgG) Biomarker Activity (AID 2284226); conditions: primary human B cells with PBMC
How it was run: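 Human B cell/PBMC co-culture; compound exposure 24 h; sIgG by ELISA; gain-of-signal fit vs DMSO baseline.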

[3] = read-out: Interleukin 6 (IL6), IL6 (gene 3569); assay: BSK_BT_xIL6: BioMAP Diversity Plus: BT Assay for Interleukin 6 (IL6) Biomarker Activity (AID 2284228); conditions: primary human B cells with PBMC
How it was run: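 Readout: secreted IL-6 via Luminex xMAP multiplex, 24 h post-dosing. System: primary human B cells co-cultured with PBMC. Signal change scored relative to DMSO vehicle, positive fitting direction.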

[4] = read-out: Interleukin 17A (IL17A), IL17A (gene 3605); assay: BSK_BT_xIL17A: BioMAP Diversity Plus: BT Assay for Interleukin 17A (IL17A) Biomarker Activity (AID 2284229); conditions: primary human B cells with PBMC
How it was run: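 Luminex xMAP readout of secreted IL-17A; human B cell + PBMC co-culture; 24 h post-dose; positive-direction fit vs DMSO negative control.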

[5] = read-out: Tumor necrosis factor (Homo sapiens) (UniProt P01375); assay: BSK_BT_xTNFa: BioMAP Diversity Plus: BT Assay for Tumor necrosis factor alpha (TNF-alpha) Biomarker Activity (AID 2284230); conditions: primary human B cells with PBMC
How it was run: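 Read-out: Luminex xMAP quantitation of secreted TNF-alpha from a B cell/PBMC co-culture 24 h after compound addition. Signal analysed relative to DMSO vehicle, positive fitting direction.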

[6] = read-out: Vascular cell adhesion molecule 1 (VCAM1), VCAM1 (gene 7412); assay: BSK_MyoF_VCAM1: BioMAP Diversity Plus: MyoF Assay for Vascular cell adhesion molecule 1 (VCAM1) Biomarker Activity (AID 2284231); conditions: primary human lung fibroblasts
How it was run: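 MyoF system, lung fibroblasts; 24 h post-dose; VCAM-1 by ELISA; gain-of-signal fit vs DMSO baseline.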

[7] = read-out: Collagen I, COL1A1 (gene 1277); assay: BSK_MyoF_CollagenI: BioMAP Diversity Plus: MyoF Assay for Collagen I Biomarker Activity (AID 2284238); conditions: primary human lung fibroblasts
How it was run: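 ELISA readout of Collagen I after 24 h chemical treatment of primary human lung fibroblast cultures; gain of signal scored relative to DMSO vehicle baseline.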

[8] = read-out: Collagen III, COL3A1 (gene 1281); assay: BSK_MyoF_CollagenIII: BioMAP Diversity Plus: MyoF Assay for Collagen III Biomarker Activity (AID 2284239); conditions: primary human lung fibroblasts
How it was run: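 Lung fibroblast culture; 24 h compound exposure; collagen III by ELISA; gain-of-signal fit vs DMSO baseline.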

[9] = BSK_BT_Bcell_Proliferation: Viability Assessment in the BioMAP Diversity Plus: BT Assay for B cell Proliferation (AID 2284227); conditions: primary human B cells with PBMC
How it was run: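 Human B cell/PBMC co-culture; test chemical added; 72 h; TCA fix (10%), 0.1% SRB stain, A560 for total protein as a proliferation read-out; positive-direction fit vs DMSO baseline.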

[10] = CCTE_Mundy_HCI_hNP1_Pro_ResponderAvgInten: CCTE's Proliferation Assay in human neuroprogenitor cells, Mundy Lab (AID 2284224; active = hit-call score of the fitted dose curve at least 0.9, where 1 is the maximum;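 note: human neural progenitor cells hNP1 derived from WA09 embryonic stem cells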)
How it was run: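 Human neuroprogenitors (hNP1, WA09 lineage) receive test chemical after 40 to 44 hours of attachment. A four-hour BrdU pulse begins twenty hours later, followed by fixation and high content imaging; signal is referenced to DMSO controls.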

[11] = TAMU_PeakParms_SingleDonor1434_Chronotropy: Texas A&M University (TAMU) 1.5-hr Human Induced Pluripotent Stem Cell (iPSC)-derived Cardiomyocytes Calcium (Ca+2) Flux Assay for Cardiotoxicity: Chronotropy (changes in peak frequency) (AID 2284217); conditions: actives raise or lower the signal
How it was run: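 Beat rate, as mean Ca2+-flux peak frequency, was read from donor 1434 iPSC cardiomyocytes 90 min after exposure to 0.2–100 uM test chemical (0.5% DMSO). Wells that stopped beating were excluded; EC05 from bidirectional DMSO-referenced fitting.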

[12] = CCTE_Mundy_HCI_Cortical_Synap_Neur_Matur_SynapseCount: CCTE's Synaptogenesis and Neurite Maturation Assay in rat cortical cells for Synapse Count, Mundy Lab (AID 2284218)
How it was run: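 Read-out: synapse number per neuron, automated high-content imaging of fixed cells immunostained for MAP2 and synaptophysin plus Hoechst nuclei. Rat primary cortical cultures, AraC at DIV 5, chemical dosing DIV 7–12. Positive-direction fit relative to DMSO.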

[13] = CCTE_Mundy_HCI_hN2_NOG_NeuriteCount: CCTE's Neurite Outgrowth Assay in human hN2 cells for Neurite Count, Mundy Lab (AID 2284219; active = hit-call score of the fitted dose curve at least 0.9, where 1 is the maximum)
How it was run: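 In this morphology assay, hNP1-derived neurons received test chemical 2 h post-plating and were fixed two days later in warm paraformaldehyde/sucrose containing Hoechst 33342. Neurites, labelled by rabbit anti-βIII-tubulin (1:800) and Alexa Fluor-488 (1:500), were counted automatically.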

[14] = CCTE_Mundy_HCI_Cortical_Synap_Neur_Matur_CellBodySpotCount: CCTE's Synaptogenesis and Neurite Maturation Assay in rat cortical cells for Cell Body Spot Count, Mundy Lab (AID 2284223)
How it was run: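 Read-out: cell body-associated synaptophysin puncta per neuron, imaged after MAP2, synaptophysin and Hoechst staining. Rat cortical cells, AraC DIV 5, chemical dosing DIV 7, fixation DIV 12. Activity fitted in positive direction relative to DMSO baseline.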

[15] = TAMU_HCS_1.5hr_SingleDonor1434_Cytotoxicity: Cytotoxicity Assessment using High-content Screening (HCS) Fluorescent Imaging for the Texas A&M University (TAMU) 1.5-hr Human Induced Pluripotent Stem Cell (iPSC)-derived Cardiotoxicity Assay (AID 2284234; active = hit-call score of the fitted dose curve at least 0.9, where 1 is the maximum)
How it was run: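 Nuclear counts from Hoechst 33342 imaging define cytotoxicity here, with EC10 (10% cell-count loss relative to DMSO) as point of departure. iPSC cardiomyocytes received 0.2-100 uM test chemical in 0.5% DMSO for 1.5 h at 37 C.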

[16] = TAMU_PeakParms_SingleDonor1434_QT: Texas A&M University (TAMU) 1.5-hr Human Induced Pluripotent Stem Cell (iPSC)-derived Cardiomyocytes Calcium (Ca+2) Flux Assay for Cardiotoxicity: QT (decay-rise ratio) (AID 2284235; active = hit-call score of the fitted dose curve at least 0.9, where 1 is the maximum)
How it was run: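 Decay/rise ratio of calcium-flux fluorescence scored after 90 min exposure (37C) of donor 1434 iPSC cardiomyocytes to 0.2–100 uM (0.5% DMSO). Beat-cessation and severe-notch points removed; POD is EC05, a 5% rise over DMSO.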

[17] = CCTE_Mundy_HCI_Cortical_NOG_NeuronCount: CCTE's Neurite Outgrowth Assay in rat cortical cells for Neuron Count, Mundy Lab (AID 2284236; active = hit-call score of the fitted dose curve at least 0.9, where 1 is the maximum;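 note: neurons counted by imaging betaIII-tubulin and Hoechst stained cortical cells; cells exposed to compound for about 48 hours before fixation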)
How it was run: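 Read-out: neuron number by high-content imaging of betaIII-tubulin (Alexa Fluor-488) and Hoechst-labelled rat primary cortical cells.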

Measured: AC50

Sequence of Tumor necrosis factor (Homo sapiens) (P01375 whole entry, looked up): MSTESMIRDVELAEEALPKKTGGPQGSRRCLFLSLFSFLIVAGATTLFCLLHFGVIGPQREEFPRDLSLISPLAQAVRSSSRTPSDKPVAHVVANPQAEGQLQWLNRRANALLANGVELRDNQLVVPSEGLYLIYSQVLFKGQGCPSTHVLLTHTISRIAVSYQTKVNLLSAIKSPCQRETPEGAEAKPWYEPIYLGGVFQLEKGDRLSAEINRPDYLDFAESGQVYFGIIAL

CCO[Si](CCC(F)(F)C(F)(F)C(F)(F)C(F)(F)C(F)(F)C(F)(F)F)(OCC)OCC
inactive: [1] | [2] | [3] | [4] | [5] | [6] | [7] | [8]

OCC(F)(F)C(F)(F)C(F)(F)C(F)F
inactive: [1] | [2] | [9] | [3] | [4] | [5] | [6] | [7] | [8]

N=C(N)C(F)(F)C(F)(F)C(F)(F)C(F)(F)C(F)(F)C(F)(F)C(F)(F)F
inactive: [10] | [1] | [2] | [9] | [3] | [4] | [5] | [6] | [7] | [8]
active: [1] 44.7 µM | [2] 44.4 µM | [9] 45.4 µM | [3] 46 µM | [4] 44.2 µM | [5] 45.5 µM

O=P(O)(O)OCCC(F)(F)C(F)(F)C(F)(F)C(F)(F)C(F)(F)C(F)(F)F
inactive: [1] | [2] | [4] | [5] | [6] | [7]
active: [3] 21.9 µM and 19.9 µM | [4] 20.2 µM

OCCCC(F)(F)C(F)(F)C(F)(F)C(F)(F)C(F)(F)C(F)(F)C(F)(F)F
active: [1] 20.4 µM and 20.1 µM | [2] 18.3 µM and 48.6 µM | [9] 23.6 µM and 20.6 µM | [3] 21 µM and 25.9 µM | [4] 18.8 µM and 36.4 µM | [5] 20.2 µM and 23 µM | [6] 51.2 µM and 50.4 µM | [7] 49.1 µM and 52.3 µM

CCCCCCCCC(F)(F)C(F)(F)C(F)(F)C(F)(F)C(F)(F)C(F)(F)F
inactive: [1] | [2] | [9] | [3] | [4] | [5] | [6] | [7] | [8]

FC(F)(F)C(F)(F)C(F)(F)C(F)(F)C(F)(F)C(F)(F)CC1CO1 (stereo not drawn)
inactive: [1] | [2] | [3] | [4] | [5] | [6] | [7]

CCCCCCC(C)OC(=O)CCCCC(=O)OC(C)CCCCCC (stereo not drawn)
inactive: [1] | [2] | [3] | [4] | [5] | [6] | [7] | [8]

CC(C)(C)C(=O)CC(=O)C(F)(F)C(F)(F)C(F)(F)F
inactive: [10] | [1] | [9] | [3] | [4] | [5] | [6] | [7]

FC(F)(F)C(F)(F)C(F)(F)C(F)(F)C(F)(F)C(F)(F)C(F)(F)C(F)(F)F
inactive: [10] | [1] | [3] | [4] | [5] | [6] | [7]

FC(F)(F)C(F)(F)C(F)(F)N(C(F)(F)C(F)(F)C(F)(F)F)C(F)(F)C(F)(F)C(F)(F)F
inactive: [1] | [2] | [3] | [4] | [5] | [6] | [7] | [8]

FC(F)(F)C(F)(F)C(F)(F)C(F)(F)CCI
inactive: [1] | [2] | [3] | [4] | [5] | [6] | [7]

Nc1ccc([N+](=O)[O-])cc1O
inactive: [1] | [2] | [3] | [4] | [5] | [6] | [7] | [8]

OC[C@@H](O)[C@@H](O)[C@H](O)[C@@H](O)CO
inactive: [11] | [12] | [13] | [14] | [10] | [15] | [16] | [17]

FC(F)(I)C(F)(F)C(F)(F)C(F)(F)I
active: [1] 49.7 µM and 47.7 µM and 47.2 µM | [2] 45.7 µM and 46.4 µM and 56.3 µM | [3] 46.3 µM and 55.2 µM and 45.9 µM | [4] 42.1 µM and 50.4 µM and 39.2 µM | [5] 48.3 µM and 46.1 µM and 46 µM | [6] 52.7 µM and 45.4 µM and 45.5 µM | [7] 51.6 µM and 46.4 µM and 54.1 µM

O=C(O)C(F)(F)C(F)(F)C(F)(F)C(F)(F)C(F)(F)C(F)(F)C(F)(F)C(F)(F)C(F)(F)C(F)(F)C(F)(F)C(F)(F)F
active: [7] 24.5 µM and 18.6 µM
inactive: [1] | [2] | [3] | [4] | [5] | [6] | [8]

OCC(F)(F)C(F)(F)C(F)(F)C(F)(F)C(F)(F)C(F)(F)F
active: [1] 41 µM | [5] 41.2 µM
inactive: [1] | [3] | [4] | [5] | [6] | [7] | [8]
